# Measured values as given in article PMC5540273 (PLoS ONE, 2017).
# Several values for one entry are separate records, joined by “and”; a condition that tells them apart may be missing. Equal entries are not always repeated. Where two headings read alike, the source gives them in different places.
# How the values were obtained:
# Conditions in all cases: concentration: 1 μM, replicates: in singlicate, n = 1
# SGK = test system: SGK
# SIK2 = test system: SIK2
# SIK = test system: SIK
# SLK = test system: SLK
# SNARK = test system: T1, SNARK
# T1 construct: gene NUAK2
# SNRK = test system: SNRK
# SRC = test system: SRC
# SRMS = test system: SRMS
# SRPK1 = test system: SRPK1
# SRPK2 = test system: SRPK2
# SRPK3 = test system: SRPK3
# STK16 = test system: STK16
# STK33 = test system: STK33
# STK35 = test system: STK35
# STK36 = test system: STK36
# STK39 = test system: STK39
# SYK = test system: SYK
# SgK110 = test system: SgK110
# TAK1 = test system: T2, TAK1
# T2 construct: gene MAP3K7
# TAOK1 = test system: TAOK1
# 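Further: KINOMEscan kinase panel screen.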
structure (smiles),measurement,setting,value
COc1ccc(COc2cc(-n3cnc4ccccc43)sc2C(N)=O)cc1 [GSK1024304],%Inh,SGK,0%
same,%Inh,SIK2,0%
same,%Inh,SIK,0%
same,%Inh,SLK,9%
same,%Inh,SNARK,2%
same,%Inh,SNRK,0%
same,%Inh,SRC,0%
same,%Inh,SRMS,0%
same,%Inh,SRPK1,29%
same,%Inh,SRPK2,0%
same,%Inh,SRPK3,17%
same,%Inh,STK16,0%
same,%Inh,STK33,13%
same,%Inh,STK35,0%
same,%Inh,STK36,0%
same,%Inh,STK39,0%
same,%Inh,SYK,26%
same,%Inh,SgK110,0%
same,%Inh,TAK1,0%
same,%Inh,TAOK1,0%
COCCNC(=O)c1ccc(-c2cc(C(=O)NC3CC3)cc(F)c2C)cc1 [GW868318],%Inh,SGK,36%
same,%Inh,SIK2,0%
same,%Inh,SIK,6%
same,%Inh,SLK,0%
same,%Inh,SNARK,16%
same,%Inh,SNRK,16%
same,%Inh,SRC,23%
same,%Inh,SRMS,24%
same,%Inh,SRPK1,7%
same,%Inh,SRPK2,0%
same,%Inh,SRPK3,20%
same,%Inh,STK16,0%
same,%Inh,STK33,10%
same,%Inh,STK35,0%
same,%Inh,STK36,2%
same,%Inh,STK39,16%
same,%Inh,SYK,1%
same,%Inh,SgK110,21%
same,%Inh,TAK1,14%
same,%Inh,TAOK1,29%
O=c1cc(N2CCOCC2)nc2n(Cc3cccc(Cl)c3Cl)c(C3CC3)nn12 [GSK2358994],%Inh,SGK,30%
same,%Inh,SIK2,0%
same,%Inh,SIK,0%
same,%Inh,SLK,46%
same,%Inh,SNARK,0%
same,%Inh,SNRK,0%
same,%Inh,SRC,22%
same,%Inh,SRMS,0%
same,%Inh,SRPK1,17%
same,%Inh,SRPK2,0%
same,%Inh,SRPK3,0%
same,%Inh,STK16,10%
same,%Inh,STK33,0%
same,%Inh,STK35,0%
same,%Inh,STK36,3%
same,%Inh,STK39,0%
same,%Inh,SYK,0%
same,%Inh,SgK110,0%
same,%Inh,TAK1,0%
same,%Inh,TAOK1,0%
Cn1ccc2ncnc(Oc3ccc(NC(=O)Nc4ccncc4)c(Cl)c3)c21,%Inh,SGK,0%
same,%Inh,SIK2,0%
same,%Inh,SIK,0%
same,%Inh,SLK,0%
same,%Inh,SNARK,0%
same,%Inh,SNRK,0%
same,%Inh,SRC,13%
same,%Inh,SRMS,0%
same,%Inh,SRPK1,0%
same,%Inh,SRPK2,0%
same,%Inh,SRPK3,0%
same,%Inh,STK16,10%
same,%Inh,STK33,0%
same,%Inh,STK35,0%
same,%Inh,STK36,5%
same,%Inh,STK39,100%
same,%Inh,SYK,3%
same,%Inh,SgK110,30%
same,%Inh,TAK1,0%
same,%Inh,TAOK1,0%
N#Cc1c(N2CCOCC2)sc(-c2ccn[nH]2)c1-c1ccc(Cl)cc1,%Inh,SGK,23%
same,%Inh,SIK2,4%
same,%Inh,SIK,13%
same,%Inh,SLK,17%
same,%Inh,SNARK,5%
same,%Inh,SNRK,12%
same,%Inh,SRC,0%
same,%Inh,SRMS,0%
same,%Inh,SRPK1,0%
same,%Inh,SRPK2,0%
same,%Inh,SRPK3,0%
same,%Inh,STK16,33%
same,%Inh,STK33,10%
same,%Inh,STK35,0%
same,%Inh,STK36,0%
same,%Inh,STK39,17%
same,%Inh,SYK,16%
same,%Inh,SgK110,0%
same,%Inh,TAK1,14%
same,%Inh,TAOK1,0%
O=C(Nc1n[nH]c2cc(-c3cccc(F)c3)ccc12)C1CC1 [SB-735464],%Inh,SGK,13%
same,%Inh,SIK2,0%
same,%Inh,SIK,0%
same,%Inh,SLK,11%
same,%Inh,SNARK,0%
same,%Inh,SNRK,0%
same,%Inh,SRC,0%
same,%Inh,SRMS,18%
same,%Inh,SRPK1,36%
same,%Inh,SRPK2,4%
same,%Inh,SRPK3,37%
same,%Inh,STK16,5%
same,%Inh,STK33,0%
same,%Inh,STK35,12%
same,%Inh,STK36,16%
same,%Inh,STK39,0%
same,%Inh,SYK,4%
same,%Inh,SgK110,0%
same,%Inh,TAK1,6%
same,%Inh,TAOK1,40%
O=C1NC(=O)C(N2CCc3ccccc32)=C1c1cccc(Cl)c1 [SB-408010],%Inh,SGK,0%
same,%Inh,SIK2,0%
same,%Inh,SIK,12%
same,%Inh,SLK,26%
same,%Inh,SNARK,2%
same,%Inh,SNRK,0%
same,%Inh,SRC,10%
same,%Inh,SRMS,0%
same,%Inh,SRPK1,14%
same,%Inh,SRPK2,9%
same,%Inh,SRPK3,31%
same,%Inh,STK16,26%
same,%Inh,STK33,0%
same,%Inh,STK35,19%
same,%Inh,STK36,16%
same,%Inh,STK39,54%
same,%Inh,SYK,0%
same,%Inh,SgK110,1%
same,%Inh,TAK1,21%
same,%Inh,TAOK1,0%
Cc1cn2c(=O)cc(N3CCOCC3)nc2n1Cc1cccc(Cl)c1Cl [GSK2334006],%Inh,SGK,0%
same,%Inh,SIK2,3%
same,%Inh,SIK,4%
same,%Inh,SLK,32%
same,%Inh,SNARK,0%
same,%Inh,SNRK,1%
same,%Inh,SRC,42%
same,%Inh,SRMS,0%
same,%Inh,SRPK1,21%
same,%Inh,SRPK2,0%
same,%Inh,SRPK3,0%
same,%Inh,STK16,14%
same,%Inh,STK33,4%
same,%Inh,STK35,3%
same,%Inh,STK36,0%
same,%Inh,STK39,17%
same,%Inh,SYK,21%
same,%Inh,SgK110,0%
same,%Inh,TAK1,0%
same,%Inh,TAOK1,0%
Nc1nc(-c2ccc3c(N)n[nH]c3c2)cc(N2CCCC2)n1 [GSK2227430],%Inh,SGK,0%
same,%Inh,SIK2,0%
same,%Inh,SIK,0%
same,%Inh,SLK,0%
same,%Inh,SNARK,3%
same,%Inh,SNRK,0%
same,%Inh,SRC,0%
same,%Inh,SRMS,0%
same,%Inh,SRPK1,4%
same,%Inh,SRPK2,0%
same,%Inh,SRPK3,0%
same,%Inh,STK16,8%
same,%Inh,STK33,0%
same,%Inh,STK35,0%
same,%Inh,STK36,0%
same,%Inh,STK39,0%
same,%Inh,SYK,0%
same,%Inh,SgK110,0%
same,%Inh,TAK1,0%
same,%Inh,TAOK1,0%
Cl.Cl.Cl.Fc1ccc(-c2ncn(C3CCNCC3)c2-c2ccnc(Nc3ccccc3)n2)cc1 [SB-238039],%Inh,SGK; 1 µM,41% and 0%
same,%Inh,SIK2; 1 µM,65% and 46%
same,%Inh,SIK; 1 µM,1% and 4%
same,%Inh,SLK; 1 µM,28% and 0%
same,%Inh,SNARK; 1 µM,9% and 0%
same,%Inh,SNRK; 1 µM,0% and 10%
same,%Inh,SRC; 1 µM,0% and 4%
same,%Inh,SRMS; 1 µM,29% and 0%
same,%Inh,SRPK1; 1 µM,7% and 0%
same,%Inh,SRPK2; 1 µM,7% and 0%
same,%Inh,SRPK3; 1 µM,11% and 26%
same,%Inh,STK16; 1 µM,5% and 0%
same,%Inh,STK33; 1 µM,0% and 12%
same,%Inh,STK35; 1 µM,2% and 0%
same,%Inh,STK36; 1 µM,97.9% and 93%
same,%Inh,STK39; 1 µM,18% and 0%
same,%Inh,SYK; 1 µM,8% and 3%
same,%Inh,SgK110; 1 µM,35% and 0%
same,%Inh,TAK1; 1 µM,24% and 46%
same,%Inh,TAOK1; 1 µM,88% and 57%
